According to PubChem BioAssay (NCI):
This is part of a sample that, as a whole, favours compounds with a hit. Of some 83,000 tested, about 20% had one in any assay.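 A percent growth of 40 corresponds to 60% growth inhibition; 0 means no net growth; -100 means all cells died. Active threshold: below 10.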 Values without a mark were called inactive. Active and inactive are the calls of the source.

Tests used:
Test in all cases: NCI-60 one-dose screen, 48 h (100 = growth as untreated, 0 = no growth, -100 = all killed)
Settings in all cases: 10 µM unless noted
HT29 colon = test system: HT29 colon
SNB-75 CNS = test system: SNB-75 CNS
SNB-19 CNS = test system: SNB-19 CNS
U251 CNS = test system: U251 CNS
PC-3 prostate = test system: PC-3 prostate
SK-MEL-5 melanoma = test system: SK-MEL-5 melanoma
UACC-62 melanoma = test system: UACC-62 melanoma
SK-MEL-28 melanoma = test system: SK-MEL-28 melanoma
LOX IMVI melanoma = test system: LOX IMVI melanoma

Row | Structure (SMILES) | growth (HT29 colon) | growth (SNB-75 CNS) | growth (SNB-19 CNS) | growth (U251 CNS) | growth (PC-3 prostate) | growth (SK-MEL-5 melanoma) | growth (UACC-62 melanoma) | growth (SK-MEL-28 melanoma) | growth (LOX IMVI melanoma)
1 | CC(=O)[C@@H]1CC[C@]2(C(=O)O)CC[C@]3(C)[C@H](CC[C@@H]4[C@@]5(C)Cc6c([nH]c7ccccc67)C(C)(C)[C@@H]5CC[C@]43C)[C@@H]12 | 68.6% | 94.7% | 70.2% | 45% | 40.7% | 71.8% | 67.9% | 78.5% | –
2 | Cc1ccc(SC2c3ccc(C)cc3Oc3nc(N)c(C#N)c(N)c32)cc1 (stereo not given) | 103% | 73.2% | 109% | 85.1% | 80.6% | 63.8% | 103% | 87.7% | 37.7%
3 | CC1(c2ccccc2Cl)NC(=O)NC1=O (stereo not given) | 97.9% | 88.1% | 97.8% | 96.7% | 91.2% | 101% | 95.5% | 105% | 97.5%
4 | C/C(=N/Nc1nc2ccccc2n1C)c1ccccn1 | 14.7% | 28% | 15.2% | 0.141% (active) | 19.1% | -6.67% (active) | -26.5% (active) | 27.6% | -39.4% (active)
5 | O=[N+]([O-])c1ccc(N=Nc2c(O)c(N=Nc3cc([N+](=O)[O-])cc([N+](=O)[O-])c3O)cc(N=Nc3cc(S(=O)(=O)O)cc4cc(S(=O)(=O)O)cc(O)c34)c2O)cc1 | 99.1% | 91.1% | 105% | 105% | 86.7% | 108% | 95.5% | 99% | 90.1%
6 | O=C1c2ccccc2C(=O)c2c1oc1c2c(=O)[nH]c2ccccc21 | 103% | 113% | 104% | 79% | 65.5% | 79.7% | 88.7% | 112% | 56.1%
7 | C=C1C(=O)O[C@H]2[C@H]1CC/C(COC(=O)NCC(=O)Nc1ccc(OC)c(C(N)=O)c1O)=C\CC[C@@]1(C)O[C@@H]21 | 18.8% | 76.9% | 73.9% | 62.6% | 85.7% | 76.4% | 42.8% | 47.9% | 55.8%
8 | CC(C)(C)c1ccc2oc(=O)n(SC(Cl)(Cl)Cl)c2c1 | 90.4% | 98.1% | 112% | 104% | 99.3% | 107% | 109% | 112% | 93.4%
9 | CN(C)C(CNc1oc(-c2cccc3ccccc23)nc1C#N)c1ccco1 (stereo not given) | 72.1% | 71.5% | 101% | 80.4% | 89.5% | 91.7% | 91.3% | 96.3% | 95.8%
